SMILES strings stand for the structures. Results filed as inconclusive are left out. Activity calls are given as the source filed them. The call rests on the fitted dose curve; in most records, active means well fitted curve in the direction sought with a large enough effect; inconclusive means small, poorly fitted or top-dose-only effect, or another doubt; inactive means no such curve, though single readings can be large; an effect the other way counts as inactive or inconclusive.

This is an account of results in PubChem BioAssay (NCATS).

The nature of experiment [1]: Quantitative High-Throughput drug screen in 47 multiple myeloma cell lines against the NCATS MIPE library collection: JIM3_ECACC cell viability assay (AID 1918963; further: nearly all actives have a fitted effect of over 35% in size). The essentials:
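Luminescent ATP measurement with CellTiter-Glo gives viability, scaled between DMSO-only wells (100%) and media-only wells (0%). Cells, 500 per well, faced library compounds for 48 hours at 37C.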

The nature of experiment [2]: Quantitative High-Throughput drug screen in 47 multiple myeloma cell lines against the NCATS MIPE library collection: INA6_PLB cell viability assay (AID 1918965; further: nearly all actives have a fitted effect of over 55% in size). The essentials:
(§1)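 Steps: seed 500 cells per well; pin-transfer MIPE 4.0 library; incubate 48 h at 37C, 5% CO2, humidified; add CellTiter-Glo, 5 min room temperature; read luminescence.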

A short description of experiment [3]: Quantitative High-Throughput drug screen in 47 multiple myeloma cell lines against the NCATS MIPE library collection: H1112_PLB cell viability assay (AID 1918967; further: nearly all actives have a fitted effect of over 30% in size). The essentials:
(§2)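 Relative luminescence from CellTiter-Glo served as the viability signal, referenced to DMSO-treated (100%) and cell-free medium (0%) controls. Treatment lasted 48 hours at 37C with 500 cells per well.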

Experiment [4] can be described thus: Quantitative High-Throughput drug screen in 47 multiple myeloma cell lines against the NCATS MIPE library collection: Karpas25_ECACC cell viability assay (AID 1918968; further: nearly all actives have a fitted effect of over 35% in size). In short, it runs like this:
as §2

A short description of experiment [5]: Quantitative High-Throughput drug screen in 47 multiple myeloma cell lines against the NCATS MIPE library collection: KMS27_JCRB cell viability assay (AID 1918970). Further: nearly all actives have a fitted effect of over 30% in size. The settings on record: KMS27 myeloma cells, CellTiter-Glo ATP viability, 48 h; viability (% of DMSO): at 45.8 µM (top of the series). In short, it runs like this: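 Myeloma cells (500 per well) were exposed to MIPE 4.0 compounds for 48 h at 37 °C, 5% CO2; viability was read as ATP luminescence with CellTiter-Glo, normalized to DMSO-only (100%) and media-only (0%) wells.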
Background: Cellular ATP, detected with luciferase, serves as a proxy for viable cell number.

Experiment [6] can be described thus: Quantitative High-Throughput drug screen in 47 multiple myeloma cell lines against the NCATS MIPE library collection: KMS12BM_JCRB cell viability assay (AID 1918971). Further: nearly all actives have a fitted effect of over 35% in size. In short, it runs like this: as §2
Experiment [7] in a line: Quantitative High-Throughput drug screen in 47 multiple myeloma cell lines against the NCATS MIPE library collection: KMS12PE_JCRB cell viability assay (AID 1918972). Further: nearly all actives have a fitted effect of over 30% in size. The essentials: as §1
The nature of experiment [8]: Quantitative High-Throughput drug screen in 47 multiple myeloma cell lines against the NCATS MIPE library collection: JJN3_DSMZ cell viability assay (AID 1918966; further: nearly all actives have a fitted effect of over 50% in size). In short, it runs like this:
as §2
Potency means the concentration at half of the fitted maximal effect.

Turning to `Cc1cc(CS(=O)(=O)c2ccccc2)cc(OCc2ccc(CN3CCC[C@H]3CO)cc2)c1`, the Potency in experiment [1] was 20.9 µM (active); in experiment [2], 18.7 µM (active); in experiment [3], 16.6 µM (active); in experiment [4], 16.6 µM (active); in experiment [5], 4.18 µM (active); in experiment [6], 16.6 µM (active). Moreover, the Potency in experiment [7] was 16.6 µM (active).
As for `CN1[C@H]2CC[C@H]1CC(OC(=O)c1c[nH]c3ccccc13)C2` (stereo not given in full), the Potency entry in experiment [1], in experiment [2], in experiment [5], in experiment [6] and in experiment [7] was “inactive” each time.
As to `CN1CCN2c3ncccc3Cc3ccccc3C2C1` (stereo not given), the Potency result in experiment [1], in experiment [2], in experiment [3] and in experiment [7] was “inactive” each time. Further, in experiment [5], the Potency is 1.05 µM (active).
For the compound `CON(C)C(=O)N1N=C(c2cc(F)ccc2F)S[C@]1(CCCN)c1ccccc1`, the Potency result in experiment [1], in experiment [2], in experiment [3] and in experiment [6] was “inactive” each time. The Potency in experiment [5] and in experiment [7] was 0.001 µM (active) in each case.
`CCC=CC[C@H]1C(=O)CC[C@@H]1CC(=O)OC`: the Potency entry in experiment [1], in experiment [2], in experiment [3], in experiment [4], in experiment [5] and in experiment [7] was “inactive” each time. In experiment [6], the Potency was 2.35 µM (active).
Take `COc1nccc(-c2c(-c3ccc(F)cc3)ncn2C2CCC(O)CC2)n1` (stereo not given): in experiment [1], the Potency entry is “inactive”. Further, the Potency was 13.2 µM (active) in experiment [2] and 20.9 µM (active) in experiment [6].
In the case of `Cn1c(=O)c(-c2c(Cl)cccc2Cl)cc2cnc(Nc3cccc(C(=O)O)c3)nc21`, the Potency result in experiment [1] and in experiment [4] was “inactive” in each case. The Potency in experiment [8] is 4.18 µM (active); in experiment [5], 0.526 µM (active).
`COc1ccc2ccc(=O)oc2c1CC=C(C)C`: in experiment [1], the Potency entry was “inactive”. The Potency in experiment [8] was 11.8 µM (active); in experiment [4], 20.9 µM (active); in experiment [5] it was 18.7 µM (active); in experiment [6] it was 13.2 µM (active); in experiment [7], 20.9 µM (active).
As for `CCCCC(C)(C)[C@H](O)C=C[C@H]1[C@H](O)CC(=O)[C@H]1CC=CCCCC(=O)O`, the Potency in experiment [1] is 20.9 µM (active); in experiment [2] it was 23.5 µM (active); in experiment [4], 18.7 µM (active); in experiment [6], 18.7 µM (active). For the same compound, the Potency result in experiment [5] and in experiment [7] was “inactive” throughout.
`OC(c1cc(C(F)(F)F)nc2c(C(F)(F)F)cccc12)C1CCCCN1` (stereo not given): the Potency is 18.7 µM (active) in experiment [1]; 23.5 µM (active) in experiment [2]; 20.9 µM (active) in experiment [3]; 16.6 µM (active) in experiment [4]; 26.4 µM (active) in experiment [6]; 20.9 µM (active) in experiment [7].
Consider `Cc1ccc(C2=Nc3ccc(Cl)cc3OC2)cc1`, for which the Potency entry in experiment [1] and in experiment [3] was “inactive” throughout. In addition, the figures for the Potency in experiment [8], in experiment [4] and in experiment [7] were 5.26 µM (active), 3.72 µM (active) and 4.18 µM (active), respectively.
Turning to `NC(=O)c1ccc(N(C(N)=O)c2c(F)cccc2F)nc1-c1ccc(F)cc1F`, the Potency in experiment [1] is 11.8 µM (active); in experiment [2], 18.7 µM (active); in experiment [3] it was 5.26 µM (active); in experiment [4], 7.43 µM (active). Further, the Potency result in experiment [5] and in experiment [7] was “inactive” in each case.
For `Cc1cc2c(cc1C1(c3ccc(C(=O)O)cn3)CC1)C(C)(C)CCC2(C)C`, the Potency in experiment [1] was 0.332 µM (active); in experiment [8], 1.05 µM (active); in experiment [3], 0.118 µM (active); in experiment [6], 3.32 µM (active). For the same compound, the Potency result in experiment [7] was “inactive”.
For `Cc1nn(Cc2ccccc2Cl)c(C)c1CN(C)CC(O)COc1ccc(Cl)cc1` (stereo not given), the Potency in experiment [1] is 18.7 µM (active); in experiment [2], 20.9 µM (active); in experiment [4], 20.9 µM (active); in experiment [6], 23.5 µM (active); in experiment [7], 5.9 µM (active).
Take `NCC1CCC(C(=O)O)CC1` (stereo not given): the Potency result in experiment [1], in experiment [2], in experiment [3], in experiment [4], in experiment [5] and in experiment [6] was “inactive” throughout. In experiment [7], the Potency result is “inactive”.
Regarding `Cc1ccccc1C(C(=O)NC1CCCCC1)N(C(=O)CNc1ccc(C#N)cc1)c1cccc(F)c1` (stereo not given), the Potency entry in experiment [1], in experiment [2], in experiment [3] and in experiment [4] was “inactive” each time. In addition, the Potency in experiment [6] was 2.96 µM (active).
As to `CC1=C(C(=O)Nc2cc3cn[nH]c3cc2F)C(c2ccc(C(F)(F)F)cc2)CC(=O)N1` (stereo not given), the Potency result in experiment [1], in experiment [3] and in experiment [7] was “inactive” throughout. Further, the Potency in experiment [2] was 18.7 µM (active).
For `C[C@H](CCC(=O)O)[C@H]1CC[C@H]2[C@H]3[C@@H](CC[C@]12C)[C@@]1(C)CC[C@@H](O)C[C@H]1C[C@@H]3O`, the Potency entry in experiment [1], in experiment [2] and in experiment [6] was “inactive” throughout. The Potency in experiment [5] is 20.9 µM (active).
With `CC(C)(O)CC(=O)NCCn1ccc2ncnc(Nc3ccc(Oc4cccc(C(F)(F)F)c4)c(Cl)c3)c21`, the Potency is 23.5 µM (active) in experiment [1]; 29.6 µM (active) in experiment [2]; 23.5 µM (active) in experiment [4]; 23.5 µM (active) in experiment [6]; 5.9 µM (active) in experiment [7].
Consider `Nc1ccn([C@@H]2O[C@H](CO)[C@@H](O)[C@H]2O)c(=O)n1`, for which the Potency entry in experiment [1], in experiment [8], in experiment [6] and in experiment [7] was “inactive” in each case.
